Experimental data reported in the supplement of paper PMC6555819.

Legend:
Experiment in all cases: PBM binding z-score (relative to random genomic background probes); higher = stronger binding; sequences stand for … in GC…GCGATTGACAGCGTAGAATGAAGG
[1] = test system: FXR:RXRa (NR concentration 270 nM, RXRa partner concentration 90 nM)
Summary of the method: (§1)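 Custom Agilent 4×180K protein-binding microarrays carried double-stranded probes, each with a 34-nt variable region. These regions held direct-repeat seeds, single-nucleotide variants, half-site ablations and random human genomic background sequences. Ligand-free nuclear receptor dimers were incubated on the arrays for 1 h, antibodies against each partner (one per run) detected binding, and scanned fluorescence was regression-normalized. Binding z-scores take the random background probes as reference.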

[2] = test system: LXRa:RXRa (NR concentration 270 nM, RXRa partner concentration 90 nM)
Summary of the method: as §1

[3] = test system: LXRa homodimer (NR concentration 270 nM)
Summary of the method: as §1

[4] = test system: LXRb:RXRa (NR concentration 270 nM, RXRa partner concentration 90 nM)
Summary of the method: as §1

[5] = test system: LXRb homodimer (NR concentration 270 nM)
Summary of the method: as §1

[6] = test system: PPARa:RXRa (NR concentration 270 nM, RXRa partner concentration 90 nM)
Summary of the method: as §1

[7] = test system: PPARg:RXRa (NR concentration 180 nM, RXRa partner concentration 90 nM)
Summary of the method: as §1

[8] = test system: PPARg:RXRa 270nM:90nM, anti-RXR (NR concentration 270 nM, RXRa partner concentration 90 nM)
Summary of the method: as §1

[9] = test system: PPARg:RXRa 30nM:10nM, anti-RXR (NR concentration 30 nM, RXRa partner concentration 10 nM)
Summary of the method: as §1

[10] = test system: PPARg:RXRa 90nM:30nM, anti-RXR (NR concentration 90 nM, RXRa partner concentration 30 nM)
Summary of the method: as §1

Row | Sequence | PBM binding z-score [1] | PBM binding z-score [2] | PBM binding z-score [3] | PBM binding z-score [4] | PBM binding z-score [5] | PBM binding z-score [6] | PBM binding z-score [7] | PBM binding z-score [8] | PBM binding z-score [9] | PBM binding z-score [10]
1 | TCTCGGAGGACACCAAGGTCAGAGCTTTCCAGAG | 1.66 | 1.05 | 0.191 | 1.09 | -0.834 | 1.86 | 0.127 | 1.65 | 2.01 | 1.76
2 | TTACCAAGGTGAAGGTCGTTGATCCCTCTGTAGA | 2.37 | 2.03 | -0.222 | 1.45 | -0.739 | 2.55 | 3.15 | 3.94 | 2.09 | 3.67
3 | TCTATTAGTTGACTAGGGCAACCGAAACAGCGGA | 0.843 | 0.805 | -0.0763 | 0.429 | 0.447 | 1.45 | 0.971 | 2.37 | 3.68 | 3.07
4 | ACTCAAAGTTCAGGACGAGGTAACGTAAAGCACG | 4.15 | 4.07 | 1.77 | 2.18 | 0.639 | 3.27 | 1.61 | 1.86 | 0.747 | 1.23
5 | TCATATAGGTAAATGCTAGGTGAAACTCCGATCT | 1 | 0.883 | 0.327 | 0.756 | -0.00744 | 1.4 | 0.976 | 2.12 | 4.01 | 2.96
6 | CCTTACGGTTCAAGGTTATAGCACGGGTGGTACG | 2.11 | 1.96 | 0.742 | 1.66 | 0.441 | 2.53 | 0.899 | 1.18 | 0.229 | 0.767
7 | CCGACTGGGGCAAAGGTTGCCATACTCAGTACGA | -0.0811 | -0.081 | -0.3 | 0.302 | -1.06 | 4.05 | 9.16 | 7.89 | 7.65 | 8.16
8 | AGAATGATGTTAAGATCAGGGAAACAGAATACAT | -0.488 | -0.548 | -0.153 | -0.269 | -0.588 | -0.205 | 0.948 | -0.174 | 0.282 | -0.132
9 | CGAACTAGGTGATCCAGGACAGTGAATACATTGA | -0.144 | -0.403 | -0.0294 | -0.189 | -0.452 | 1.76 | 2.3 | 1.72 | 0.625 | 1.09
10 | CCTGACAGGTGAAAGGTAACTCAGTCTGGTACGC | 0.803 | 0.991 | -0.258 | 0.923 | -0.669 | 3.38 | 5.7 | 6.09 | 4 | 5.75
11 | TTACCAAGTTGAAGGTCGTTGATCCCTCTGTAGA | 2.26 | 2.28 | 0.241 | 1.56 | -0.05 | 1.59 | 0.598 | 2.48 | 1.36 | 2.27
12 | TAGCCTAGGTCCTGCGGGCCAGTATAGTGTCGGC | -1.69 | -1.08 | -1.14 | -1.49 | -1.06 | -1.2 | -0.732 | -0.789 | -0.922 | -1.13
13 | GGAACGACGGCAAGTTGATAGCAGAGTTTGATGG | -0.255 | -0.528 | -0.627 | -0.839 | -0.999 | -0.669 | 0.538 | -0.859 | -0.288 | -0.679
14 | ATATGTAGGTTAAGGGTAATTCAGGTTGGTTCGC | 1.39 | 2.14 | 1.04 | 1.72 | 0.767 | 4.6 | 8.65 | 7.77 | 8.77 | 8.33
15 | TCTAGTTGGTCACGGAGGTCACACACGACGGGTA | 3.14 | 3.39 | 2.59 | 3.33 | 0.773 | 4.01 | 3.79 | 4.11 | 3.73 | 3.75
16 | CCTACTGGGCCATAAGGTCATTGATATCAACGTT | 3.03 | 3.09 | 1.89 | 3.17 | 0.0476 | 4.14 | 4.49 | 4.98 | 3.38 | 4.64
17 | CCTCGGAGGGCAACAGGAGGTCAGAGCTGCCAGA | 2.19 | 3.83 | 1.29 | 2.23 | -0.758 | 3.02 | 0.969 | 1.32 | -0.587 | 0.405
18 | GCTTACGGGTCACAGGTTATAGCATGAATAGAAT | 6.03 | 3.91 | -0.00317 | 3.73 | 0.0394 | 5.75 | 7.57 | 6.67 | 4.61 | 6.2
19 | CGTCCAGGGTCAGAGAGGTCAGTGAATGCCGAGT | 5.65 | 4.8 | 1.62 | 4.15 | -0.103 | 4.87 | 3.32 | 4.21 | 1.19 | 2.81
20 | TCATATAGGTAAATGTGAAAGTCGAACGATATGA | 0.203 | 0.245 | -0.116 | 0.343 | -0.015 | 0.983 | 1.44 | 2.01 | 3.79 | 2.88
21 | ATATGTAGTTTACATCCGGGTCATTCAGGCTATG | 1.49 | 2.34 | 1.08 | 2.31 | 1.04 | 2.59 | 1.19 | 1.19 | 0.609 | 1.53
22 | CCTAGATGGTCAAGGTCACACACGCTATAGGTAC | 4.6 | 3.62 | 2.05 | 3.69 | 0.665 | 4.2 | 3.13 | 3.56 | 1.34 | 2.46
23 | TCATATAGGTAAAAGGTGAAATTCGGTGTGGTAA | 2.42 | 1.99 | 0.471 | 2.11 | 0.332 | 5.49 | 8.93 | 8.13 | 8.19 | 8.89
24 | CCTTACGGGTCAAGGTCATAGCACGGGTGGTACG | 6.75 | 5.29 | 1.9 | 4.12 | 0.624 | 5.78 | 6.03 | 5.86 | 2.53 | 4.68
25 | CCACACAGGTGAAAGGTAACTCAGTCTGGTACGC | 1.02 | 1.03 | 0.186 | 1.15 | -0.0183 | 3.42 | 5.45 | 5.54 | 3.68 | 5.21
